Screening data: PubChem BioAssay, National Center for Advancing Translational Sciences (NCATS)
Sm TGR inh: S. mansoni TGR enzyme inhibition; purified TGR, DTNB reduction, TNB absorbance 405 nm; Potency, µM (titrated, usually from 114 µM), inactives show at the top dose activity change, negative = inhibition, usual class: inhibitors; actives 3% (n = 360,000); AID 485364; also: nearly all actives have a fitted effect of over 60% in size
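First, TGR (20 nM dispensed) and NADPH were mixed with compound. Second, a 15 min room-temperature incubation followed. Third, further NADPH and then DTNB were added to start the reaction. Finally, TNB absorbance was monitored kinetically.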
AmpC inh detg: blocks E. coli AmpC beta-lactamase in detergent assay. AmpC hydrolysis of nitrocefin, absorbance 480 nm, 0.01% Triton. Potency, µM (doses to about 114 µM), inactives show top-dose activity change, negative = inhibition, most hits filed as inhibitors. actives 0.041% (n = 370,000). P00811. AID 485294;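 also: 0% = no-compound wells and -100% = no-enzyme wells; nearly all actives have a fitted effect of over 25% in size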
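AmpC (5.3 nM in the dispensed reagent) in 20 mM phosphate pH 7.0 with 0.01% (detergent screen) or 0.0001% Triton X-100 was preincubated with compounds for 15 min at room temperature. Nitrocefin was then added from an 800 uM solution, and hydrolysis was followed at 480 nm.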
FBPA Giardia inh: blocks Giardia fructose-bisphosphate aldolase activity; purified Giardia FBPA; actives 0.71% (n = 290,000); Potency, µM (titrated, usually from 59.6 µM), inactives show top-dose activity, negative = inhibition, most hits filed as inhibitors; A8B2U2; also: nearly all actives have a fitted effect of over 55% in size
Target sequence (A8B2U2 whole entry, looked up): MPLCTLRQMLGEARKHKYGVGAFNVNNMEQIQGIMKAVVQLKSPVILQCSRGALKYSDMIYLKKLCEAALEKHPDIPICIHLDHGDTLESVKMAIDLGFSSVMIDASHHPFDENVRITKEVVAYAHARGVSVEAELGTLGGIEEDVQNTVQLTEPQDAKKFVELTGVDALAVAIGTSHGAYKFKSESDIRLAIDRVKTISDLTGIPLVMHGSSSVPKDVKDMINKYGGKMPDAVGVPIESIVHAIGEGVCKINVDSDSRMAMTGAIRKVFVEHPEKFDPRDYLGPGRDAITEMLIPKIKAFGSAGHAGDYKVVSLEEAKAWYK
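40 nM FBPA preincubated 10 min at RT with compound (up to 57.5 uM final), then substrate plus GAPDH/TPI/NAD/arsenate coupling and diaphorase/resazurin added. Fluorescence read after 20 min at RT, 525/598 nm.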
AmpC inh no detg: AmpC beta-lactamase inhibition without detergent; AID 485341; AmpC nitrocefin hydrolysis, absorbance 480 nm, 0.0001% Triton; actives 0.52% (n = 330,000); Potency, µM (titrated, usually from 57.1 µM), for inactives: at the top dose activity change, negative = inhibition, usual class: inhibitors; P00811;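 also: plate controls were no compound for no effect and no enzyme for full effect; nearly all actives have a fitted effect of over 20% in size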
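20 mM phosphate pH 7.0 + 0.01% (detergent screen) or 0.0001% Triton X-100; 5.3 nM AmpC reagent; cpd preinc 15 min RT; nitrocefin (800 uM stock) to start; A480 q20 s × 4 min; Activity was normalised to no-enzyme and no-compound control wells.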
Starred values were filed as active, the others as inactive; [ ] = remark or other dose. The list is not random: actives were taken first. Their share in the collection is about 3.6%. Calls follow the shape of the dose curve; as a rule, active = well fitted curve in the direction sought with a large enough effect; inconclusive = small, poorly fitted or top-dose-only effect, or another doubt; inactive = no such curve, though single readings can be large; an effect the other way counts as inactive or inconclusive. Unless noted, % is scaled to controls: 0 for no effect and ±100 for the full control effect; potency is read from the fitted curve at half-maximal effect.

`CCOC(=O)N1C(=O)C2(CCCCC2)N(c2ccccc2Cl)C1=S` gave Sm TGR inh -9%, AmpC inh detg -20%, FBPA Giardia inh -10% and AmpC inh no detg -3%.
For CCOC(=O)C1=C(C)NC(=O)NC1c1ccc(-c2ccc(F)cc2)o1 (stereo not given) the results were Sm TGR inh 25µM*, AmpC inh detg inconclusive, FBPA Giardia inh -4% and AmpC inh no detg -20%.
`CCOC(=O)c1cccnc1SC(CC)C(=O)NCc1ccco1` (stereo not given) gave Sm TGR inh -17%, AmpC inh detg 2%, FBPA Giardia inh -1% and AmpC inh no detg -12%.
`CCCN=C(C)C1=C(O)c2ccccc2C1=O` gave Sm TGR inh -9%, AmpC inh detg -18%, FBPA Giardia inh 7% and AmpC inh no detg 0%.
`CC1=CC(=O)C(C(C)C)=C/C1=N\OC(=O)c1cccc2nc(C)oc12` gave Sm TGR inh -12%, AmpC inh detg -13%, FBPA Giardia inh -16% and AmpC inh no detg -19%.
CCC(=O)N1c2ccccc2C(N(C(C)=O)c2ccccc2)CC1C (stereo not given) was read as Sm TGR inh 10µM*, AmpC inh detg 1%, FBPA Giardia inh 0% and AmpC inh no detg 26%.
For CC1CCCC(NC(=O)C2CCN(S(=O)(=O)N3CCCCCC3)CC2)C1C (stereo not given) the results were Sm TGR inh 0%, AmpC inh detg inconclusive, FBPA Giardia inh -4% and AmpC inh no detg 7%.
`COc1ccc(Nc2cnn(-c3nc4ccccc4s3)c(=O)c2Cl)cc1` gave Sm TGR inh 1.3µM*, AmpC inh detg -14%, FBPA Giardia inh 8% and AmpC inh no detg -12%.
C=CCn1c(O)c(CN2CCCCC2)c(C)c(C#N)c1=O was read as Sm TGR inh 13µM*, AmpC inh detg 6%, FBPA Giardia inh inconclusive and AmpC inh no detg -25%.
C/C(Cn1nnc([N+](=O)[O-])n1)=N\NC(=O)c1ccncc1 was read as Sm TGR inh -26%, AmpC inh detg -5%, FBPA Giardia inh 20µM* and AmpC inh no detg -13%.
`CC(C(=O)Nc1ccncc1)(c1ccccc1)c1ccccc1` gave AmpC inh detg 0%, FBPA Giardia inh -3% and AmpC inh no detg -1%.
Screening CCc1ccc(-c2nc(CS(=O)CC(=O)NC3CC3)c(C)o2)cc1 (stereo not given) returned Sm TGR inh 4µM*, AmpC inh detg -10%, FBPA Giardia inh -3% and AmpC inh no detg 1%.
CCCNC(=O)Cc1cc(=O)[nH]c(=O)[nH]1 was read as Sm TGR inh 1%, AmpC inh detg 3%, FBPA Giardia inh 1% and AmpC inh no detg inconclusive.
`CCOC(=O)c1cc(S(=O)(=O)N2CCN(c3ccc(F)cc3)CC2)[nH]n1` gave Sm TGR inh 4% and AmpC inh detg 18%.
CCc1nn(CC(=O)NCCc2ccc(OC)cc2OC)c(=O)c2cc3c(OC)cccc3n12 was read as Sm TGR inh -9% and AmpC inh detg -3%.
Screening Cc1c(NC(=O)OC(C)C)sc(=S)n1C returned Sm TGR inh 35µM*, AmpC inh detg inconclusive, FBPA Giardia inh 0% and AmpC inh no detg -17%.
`CC(=O)Oc1cccc(N2C(=O)C3C(C2=O)C2C=CC3C23CC3)c1` (stereo not given) gave Sm TGR inh 40µM*, AmpC inh detg inconclusive, FBPA Giardia inh 3% and AmpC inh no detg -3%.
Screening Cc1cccc(NC(=O)CSc2nc(=O)n(Cc3ccco3)c3c2CCC3)c1C returned Sm TGR inh -26% and AmpC inh detg -1%.
`COc1ccc(OC)c(NC(=O)C2CCN(S(=O)(=O)c3c(C)noc3/C=C/c3ccc(C)cc3)CC2)c1` gave Sm TGR inh 5% and AmpC inh detg 26%.
`CCOc1ccc(C(=O)NC(=S)Nc2ccc(NC(=O)CC)cc2)cc1[N+](=O)[O-]` gave Sm TGR inh -4%, AmpC inh detg inconclusive, FBPA Giardia inh -15% and AmpC inh no detg -11%.
O=C(OCCCOc1ccc(F)cc1)c1ccc(O)cc1O was read as Sm TGR inh 5%, AmpC inh detg -6% and AmpC inh no detg 3.2µM*.
For CC(C)(O)C#Cc1ccc(CN2CCN(CCc3ccccc3)C(CCO)C2)s1 (stereo not given) the results were Sm TGR inh 17%, AmpC inh detg 3%, FBPA Giardia inh 0% and AmpC inh no detg 97%.
`Cn1nnnc1SCC1=C(C(=O)O)N2C(=O)C(NC(=O)C3CC3c3ccccc3)C2SC1` (stereo not given) gave Sm TGR inh 2.5µM*, AmpC inh detg -1%, FBPA Giardia inh inconclusive and AmpC inh no detg -1%.
O=C(OCc1ccccc1)/C(=C/c1cccc2ccccc12)NC(=O)c1ccccc1 was read as Sm TGR inh 5%, AmpC inh detg -10%, FBPA Giardia inh 2% and AmpC inh no detg -29%.
Screening COc1cc(OC)cc(C(=O)NC(=S)NCCc2ccccc2)c1 returned Sm TGR inh 10µM*, AmpC inh detg 5%, FBPA Giardia inh -5% and AmpC inh no detg -4%.
`N=c1c(S(=O)(=O)c2ccc(Cl)cc2)cc2c(=O)n3ccccc3nc2n1CCN1CCOCC1` gave Sm TGR inh 45µM*, AmpC inh detg inconclusive, FBPA Giardia inh 0% and AmpC inh no detg 84%.
For Cc1ccc(C)n1-c1ccc(C(=O)NCC2CCCO2)cc1 (stereo not given) the results were Sm TGR inh 40µM*, AmpC inh detg -11%, FBPA Giardia inh -8% and AmpC inh no detg 7%.
Screening COc1ccccc1NS(=O)(=O)c1cccc(C(=O)N2CCN(C/C=C/c3ccccc3)CC2)c1 returned Sm TGR inh -19%, AmpC inh detg -1%, FBPA Giardia inh -6% and AmpC inh no detg 204%.
For COc1ccc(S(=O)(=O)N2CCC(n3c(C)nc4cccnc43)CC2)cc1Cl the results were Sm TGR inh 4% and AmpC inh detg 9%.
CCOC(=O)c1cc(S(=O)(=O)NCc2ccc(Cl)cc2)[nH]n1 was read as Sm TGR inh 0% and AmpC inh detg 2%.
Screening CCC(OC(=O)c1ccco1)C(=O)NCc1ccco1 (stereo not given) returned Sm TGR inh 0%, AmpC inh detg inconclusive, FBPA Giardia inh 8% and AmpC inh no detg 14%.
Screening Cc1cc(C(F)F)nn1CC(=O)NC1C(=O)N2C(C(=O)O)=C(CSc3nnnn3C)CSC12 (stereo not given) returned Sm TGR inh 14µM*, AmpC inh detg 5%, FBPA Giardia inh inconclusive and AmpC inh no detg -23%.
Screening CCOC(=O)N1CCC(N2CCCC(CO)(Cc3cccc(Cl)c3)C2)CC1 (stereo not given) returned Sm TGR inh -19%, AmpC inh detg -5%, FBPA Giardia inh 0% and AmpC inh no detg 45%.
CCOc1cc(-c2ccc3c(c2)OCO3)cc(=O)c2c(C)oc(C)c12 was read as Sm TGR inh 35µM*, AmpC inh detg inconclusive, FBPA Giardia inh inconclusive and AmpC inh no detg -23%.
Screening COc1ccc(N2Cc3ccc(C(=O)N/N=C\c4ccc(O)cc4O)cc3C2)cc1 returned Sm TGR inh 28µM*, AmpC inh detg -2%, FBPA Giardia inh 13% and AmpC inh no detg -47%.
